9 molecules from publication PMC12864922, “TDP-43 directly inhibits mRNA accumulation in neurites through modulation of mRNA stability” can be followed below.

B1: ENSMUSG00000061578.598|Ksr2 (ssRNA)
RNA: GGGAGUUCUACAGUCCGACGAUCGCUUCGAUAUCCGCAUGCUAUAAAAUAUGAUUCAGGCAAAUUCAAUGCAACUCAAAAUUUCCACCAAUCCCAUAUUGUCCCUAGCAAUGACAAAAUUAUUUGCAAGACAGACCCUGUGACCUGUAGAGGCAAAAUAUAUGGUGGCUUGCCUGGCUGGCCUGUGAUAUAGUGGACUGUCUUAGUGAUCGGACUUCAGGGAGCAACCUAUAGGAAAUGCAAAGGCUUAGAGGGGACGGACAGCUCCCUGACCCUGGAUGGCCAGGAAUGGUGCUAGCUAGGGCUCUUGCGGUCGCACUAGUGUGGAAUUCUCGGGUGUCAAGG
B2: ENSMUSG00000031028.646|Tub (ssRNA)
RNA: GGGAGUUCUACAGUCCGACGAUCGCUUCGAUAUCCGCAUGCUACCCCACUGAGGUCCAGGUAGAGCAGAUGAGGCUGAAAUGUAGAGUGUUCUAUAGAGCAUCUCAGUAGCAUAGAAGGAGAAGCCCAGCUCCAACCUCCUGGACCCCAUACUGGUGACCAGCUUGGUGAGGACAGGCAAAAUUUCUCUAGCUGAGAGCACACUUAGCCAGUUUUCACGCCUAGAACAUAUAUGUCGAUUUGCACAUGAUUGUCUUUUCCUAUUUUGGAGUGGUCAGACAUUUUAUUUUUGUUCAAAAUUAUCCUCUUGCGGUCGCACUAGUGUGGAAUUCUCGGGUGUCAAGG
B3: ENSMUSG00000031028.671|Tub (ssRNA)
RNA: GGGAGUUCUACAGUCCGACGAUCGCUUCGAUAUCCGCAUGCUAGAGAGCACACUUAGCCAGUUUUCACGCCUAGAACAUAUAUGUCGAUUUGCACAUGAUUGUCUUUUCCUAUUUUGGAGUGGUCAGACAUUUUAUUUUUGUUCAAAAUUAUCUGGAGUUUUAGACAAACUUGCAAAACUGUGCUUUUAUUAAGUGACUUUUUGAAUAAACUUUUUGGUAUUCUGAAGCAAAUGUAUUUAUUUAUUGGUAUGUGCAAUGACAAACUUGGUAUUUUCCCAUAAUGACAUUAUGUAUGUUGUAGACUCUUGCGGUCGCACUAGUGUGGAAUUCUCGGGUGUCAAGG
B4: ENSMUSG00000029636.275|Wasf3|21:26 (ssRNA)
RNA: GGGAGUUCUACAGUCCGACGAUCGCUUCGAUAUCCGCAUGCUAUCCCUACGCCCUGCUUUGGCCACACACUGAGUGCUCUGUGCUGCGCCAUGGCCAUCCUGGAGCCUGCGCACACGUGGCCGCUGCUGUGACUCGCUGUCCUUGGUAAUUGGUGAGAGGCUUUUUCUUUCUUUCUCAGUUCUGCUUUUCCACACUGAGACCCACCAUGUUGACAUCAUCCUCGCGACGUUGACAUUUGAGCCUUUUGUUCUGUCUCCCAUGUGCCCUGUAGAACCCAGCACUCAUGUUUGGCAAAACUUUUUCUCUUGCGGUCGCACUAGUGUGGAAUUCUCGGGUGUCAAGG
B5: ENSMUSG00000061578.898|Ksr2 (ssRNA)
RNA: GGGAGUUCUACAGUCCGACGAUCGCUUCGAUAUCCGCAUGCUAGACACUACCCAAACCCUAGCACUCUCCCAGUGACUCUCCUAUGAGUACAUAUGCCAUCCUGCUUCCUUUGUGGCAAAACCCUGGGUCACCCAGAGACAGAUUUCCCAGAAUCCCUGGGCCACUUCUCAAUUCUACCCAUGACAGACAUGUCCCAUCCAUGAGCCCAGAUAGUCAAAGACUUCAGCACAAGGGUGUUUAGAGUAGGCAGUGUGGAAGUAUCAAUAAGGUUAUUGAGAUGAGGAUUUAGAAAGAUCCAUGUACUCUUGCGGUCGCACUAGUGUGGAAUUCUCGGGUGUCAAGG
B6: ENSMUSG00000042529.46|Kcnj12|142:149 (ssRNA)
RNA: GGGAGUUCUACAGUCCGACGAUCGCUUCGAUAUCCGCAUGCUAGGCCAAAAUGACUGGCUCACGGCCUCGGAGGCUGAUGUAUACCCAUGGGCAAGGAGGUGACUUCUUGGGGUAGGGUUGCUCAGGAGUUAGGGACUCUGCUGGAGGCCUUAGGUGCAGGUCCCAGCCCCGGUGGGAGGAGGCACACAUACUACACUUCAUUGGUUUUUAACUUGGGCAAGACUGUUUACAAACAAAAACAAACAAACAAACAAUCAAAAAAAAAACCCACCCCACAAAACACAAGAAAACAUUAACAGGUGCUCUUGCGGUCGCACUAGUGUGGAAUUCUCGGGUGUCAAGG
B7: ENSMUSG00000031028.261|Tub (ssRNA)
RNA: GGGAGUUCUACAGUCCGACGAUCGCUUCGAUAUCCGCAUGCUACCAGAGGGAAGCAAAGAGCAUUUAGACAUUGCUUUUUGCUUUGAAAUAGAUAUGUUUGGAAACGCUAAGUAGAAGUUUAAAAAGUAGAGUCAUGUAGAGUCAUGCUUUGAAUAUGUGGGUCAUGCUUUAGAUAUGAAGAGGCUAUGCAGGUAAGGAGGCUGGAUUGAUGUAAAUGGAAGUAGUACUUUAAGAAAGCUCUAGAUUUCCCAGGUUGGACACUCGACGAAAGGCACACCUGCUGCAGCAGGUUCUGACACACCCUCUUGCGGUCGCACUAGUGUGGAAUUCUCGGGUGUCAAGG
B8: ENSMUSG00000043670.150|Diras1|4:8;157:162;227:231 (ssRNA)
RNA: GGGAGUUCUACAGUCCGACGAUCGCUUCGAUAUCCGCAUGCUAGGACACACGAGUGGCUGCCUGGACACUGCCCACCUGGACACCAGCCUUCUGCUGAGAUAGAGACCUUGGCACAGUGGCACCUCGACAGCCACCCCGACUGGGGGUUUGGGGUGCUGAGGGUGGGGUGCCCAGCUGAGAGUCUAUCAGCAAAGUCCCACACACCGGUGAUAGGACUAGUGGCUGCUGCCCUAGGGCUCUGACAGAAUCUGAGCCUCUUUGCUGGUCAACACAACUCUGGAGACUGUCCCCCAUGUCUGCCCCUCUUGCGGUCGCACUAGUGUGGAAUUCUCGGGUGUCAAGG
B9: ENSMUSG00000034801.46|Sos2 (ssRNA)
RNA: GGGAGUUCUACAGUCCGACGAUCGCUUCGAUAUCCGCAUGCUACCACCCGCCACUGUAUAGACUGCCUCUGCUGGAAAAUGCAGAAACUCCUCAAUGACCUUGGCCAUAUGUAGUCAUUGACACUGGAAUAGUAUUUGUAAAGGUUUUUAAUUUAUUCAAAAAGACAUAGUAUUUUAGUACUUUUUACAGAAAUGCUACUGAUUAAAUAAGCUCUUAAGAAUUAGUAAACUUGUUGGAUGGCAGUGGCCCACAGCUGUAAUCCCAGCACCCUGGUUGCAGGGGCAGGUGGGCUUCAGGGUUUGCUCUUGCGGUCGCACUAGUGUGGAAUUCUCGGGUGUCAAGG

The full ranking holds about 9,900 sequences; the median of “r (bound/input frequency ratio)” is about 0.7, and the highest 2% start at about 6.5. Shown is part of a subset that was picked to be rich in the highest values.

Sequence of TDP-43 (Q13148 whole entry): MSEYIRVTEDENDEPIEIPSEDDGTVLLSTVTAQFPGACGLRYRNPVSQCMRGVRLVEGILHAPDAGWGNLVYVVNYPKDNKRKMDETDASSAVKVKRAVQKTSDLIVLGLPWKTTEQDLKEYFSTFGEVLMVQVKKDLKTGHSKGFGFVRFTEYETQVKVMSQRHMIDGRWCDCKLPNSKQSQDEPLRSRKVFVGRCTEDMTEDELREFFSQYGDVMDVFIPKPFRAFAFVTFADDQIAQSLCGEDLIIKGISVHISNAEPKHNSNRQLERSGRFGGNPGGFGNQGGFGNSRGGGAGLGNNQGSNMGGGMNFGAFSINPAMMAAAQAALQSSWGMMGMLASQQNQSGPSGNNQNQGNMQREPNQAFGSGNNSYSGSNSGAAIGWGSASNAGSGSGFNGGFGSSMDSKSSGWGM

The target in the test is TDP-43 (Homo sapiens, UniProt Q13148 1-414). Kind of test: RNA Bind-n-Seq with designed 260-mer pool; 25 mM Tris-HCl, 150 mM KCl, 3 mM MgCl2, BSA (printed 500 mg/mL), 20 units/mL SUPERase IN; pH not stated; 500 nM RNA pool, 1 h, 4 C; TDP-43 5, 50, 500 nM; high values mean tight binding. As to conditions: protein: recombinant; tags: SBP (GST cleaved off with PreScission; pGEX-GST-SBP). The procedure, abridged:
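In 25 mM Tris-HCl, 150 mM KCl, 3 mM MgCl2, BSA and SUPERase IN, 500 nM of an in vitro-transcribed 260-nt 3′ UTR oligo pool was incubated for 1 h at 4 °C with SBP-tagged TDP-43 (5, 50 or 500 nM) captured on streptavidin beads. RNA remaining after washes was biotin-eluted, reverse transcribed, PCR-amplified and sequenced. Binding, R, is the bound-sample abundance of each oligo, normalized to mapped reads, divided by its abundance in input. Each duplicate used a separate, independent protein batch.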
As to B1, the binding signal is 0.515 R (bound/input frequency ratio). Consider B2, for which the binding signal is 0.442 R (bound/input frequency ratio). Take B3: the binding signal was 0.247 R (bound/input frequency ratio). With B4, the binding signal is 1.01 R (bound/input frequency ratio).

In the case of B5, the binding signal is 0.362 R (bound/input frequency ratio). Next, B6: 0.514 R (bound/input frequency ratio); B7: 2.37 R (bound/input frequency ratio). As to B8, the binding signal is 1 R (bound/input frequency ratio). Then B9, with 0.116 R (bound/input frequency ratio).
